Results taken from PubChem BioAssay AID743287 (Broad Institute, 2014).
Several values for one entry are separate records, joined by “and”; a condition that tells them apart may be missing. Equal values may be shown once. About 2,300 (0.62%) of roughly 370,000 compounds were called active.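 Rule for the calls: active = lowest replicate activation of at least 40%, so every replicate reaches that level; inactive = the rest.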 The entries come from a sample that favours actives as a whole. Some compounds were tested as several samples or in several runs, with calls that do not always agree.

Assay: GLuc luminescence reporter in INS-1E cells, primary screen for activators of glucose-dependent secretion of insulin (AID 743287);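 note: 0% = median of neutral control wells and 100% = median of IBMX positive control wells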
Conditions: INS-1E GLuc reporter insulin secretion, 2-3 h, at 16.6 µM, stronger effect = higher value

| SMILES | activation |
| --- | --- |
| Cc1ccc(CN2CCCC(C(=O)c3ccc4c(c3)OCO4)C2)cc1C (stereo not given) | -7.76% (inactive) |
| COc1ccc(C(=O)C2CCCN(Cc3ccc(C)s3)C2)cc1OC (stereo not given) | 53.8% (active) |
| COc1ccc2c(c1)[C@@]13CCCCC1[C@@H](C2)NCC3 (stereo not given in full) | 8.42% (inactive) |
| COc1cccc(CN2CCCC(C(=O)c3ccccc3SC)C2)c1O (stereo not given) | -0.167% (inactive) |
| O=C(O)[C@H]1[C@H](CO)[C@H]2Cn3c(ccc(-c4ccccc4F)c3=O)[C@@H]1N2C(=O)c1cccnc1 | 19.1% (inactive) |
| Clc1ccc([C@@H]2CC3CCC2N3)cn1 (stereo not given in full) | -8.41% (inactive) |
| C/C=C/c1ccc(C2[C@@H]3CN(S(C)(=O)=O)C[C@H]2N3)cc1 (stereo not given in full) | -6.54% (inactive) |
| FC(F)(F)CN1CC2C(c3ccc(Br)cc3)C(C1)N2CC1CC1 (stereo not given) | -3.91% (inactive) |
| COc1cccc(-c2ccc3n(c2=O)C[C@H]2[C@H](CO)[C@@H](C(=O)O)[C@@H]3N2C(=O)c2cnccn2)c1 | 14.6% (inactive) |
| O=C(O)[C@H]1[C@H](CO)[C@H]2Cn3c(cccc3=O)[C@@H]1N2C(=O)c1ccccc1 | 0.382% (inactive) |
| COC(=O)[C@H]1[C@H](CO)[C@H]2Cn3c(ccc(C4=CCCC4)c3=O)[C@@H]1N2C(=O)CC1CC1 | -1.71% (inactive) |
| CCC(C)NC1(c2ccccc2)CCCCC1 (stereo not given) | 12.2% (inactive) |
| CC(C)Nc1nc(Cl)nc(NC(C)C)n1 | 50.3% (active) |
| CC(Cc1ccccc1)NC=O (stereo not given) | 3.77% (inactive) |
| COc1ccccc1CN1[C@@H](CO)[C@@H](c2ccccc2)C12CN(C(=O)Cc1ccccc1)C2 | -6.56% (inactive) |
| CCN(CC)C(=O)[C@@H]1C=C2c3cccc4[nH]c(Br)c(c34)C[C@H]2N(C)C1 | 13.7% (inactive) |
| CC(Cc1ccccc1)NCCC(c1ccccc1)c1ccccc1 (stereo not given) | 182% (active) |
| CC(=O)N1C[C@@H]2C(c3ccc(Br)cc3)[C@H](C1)N2C (stereo not given in full) | 27.1% (inactive) and -21.4% (inactive) |
| C[C@@H]1CN([C@H](C)CO)C(=O)CCCn2cc(nn2)CO[C@@H]1CN(C)C(=O)Oc1cccc2ccccc12 | -14.5% (inactive) |
| COC(=O)[C@@H]1[C@@H](CO)[C@@H]2Cn3c(ccc(C4=CCCCC4)c3=O)[C@H]1N2CC1CC1 | 6.37% (inactive) |
| FC(F)(F)CN1CC2NC(C1)C2c1ccc(Br)cc1 (stereo not given) | -10.5% (inactive) |
| C=CCN1[C@@H]2CN(S(C)(=O)=O)C[C@H]1C2c1ccc(Br)cc1 (stereo not given in full) | 17.3% (inactive) |
| COC(=O)C[C@H]1CC[C@H]2NC[C@@H](O)COC[C@@H]2O1 | 44% (active) and 14.5% (inactive) |
| CCCCCCCCCCCCn1ccc(=N)cc1 | 212% (active) |
| COC(=O)C[C@@H]1CC[C@@H]2NC[C@@H](O)COC[C@H]2O1 | 7.25% (inactive) |
